Screening data (PubChem)
Shown are actives, neighbours in structure and some others; about 3.5% of the full set was active somewhere.
FBW7 act: FBW7 E3 ligase activators, primary screen, biochemical, AlphaScreen, human. 650,000 tested, 0.13% active. normalized activity (activation), % at 26.1 µM. AlphaScreen FBW7–phospho-cyclin E peptide binding, activator screen. F-box/WD repeat-containing protein 7 (Homo sapiens), Q969H0; in the data active = normalized activity above about 1.9%;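 note: purified mutant Fbw7 with reduced substrate affinity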
Target sequence (Q969H0 whole entry, looked up): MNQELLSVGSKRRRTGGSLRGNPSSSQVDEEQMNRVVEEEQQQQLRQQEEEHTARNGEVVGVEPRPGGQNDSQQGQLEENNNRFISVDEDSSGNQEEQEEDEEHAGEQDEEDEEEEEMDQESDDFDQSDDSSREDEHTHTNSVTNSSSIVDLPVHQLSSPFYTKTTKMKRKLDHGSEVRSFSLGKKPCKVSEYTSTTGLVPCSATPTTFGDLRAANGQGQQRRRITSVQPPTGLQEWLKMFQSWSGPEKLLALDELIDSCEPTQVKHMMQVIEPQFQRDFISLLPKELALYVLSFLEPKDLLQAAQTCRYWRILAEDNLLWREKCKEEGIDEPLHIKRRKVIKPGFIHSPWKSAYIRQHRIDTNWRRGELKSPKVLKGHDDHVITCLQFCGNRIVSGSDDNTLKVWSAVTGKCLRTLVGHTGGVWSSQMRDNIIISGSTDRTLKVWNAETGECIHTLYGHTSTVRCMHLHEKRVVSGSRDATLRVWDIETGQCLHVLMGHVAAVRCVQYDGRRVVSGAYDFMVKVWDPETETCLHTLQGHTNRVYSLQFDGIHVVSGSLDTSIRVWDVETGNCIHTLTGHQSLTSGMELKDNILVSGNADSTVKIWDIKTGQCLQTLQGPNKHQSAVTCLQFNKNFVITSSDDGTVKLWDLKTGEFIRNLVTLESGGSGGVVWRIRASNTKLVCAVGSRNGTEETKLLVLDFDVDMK
GPR151 activ: activators of human GPR151, primary screen, cell-based, PathHunter beta-arrestin, luminescence | G-protein coupled receptor 151 (Homo sapiens), Q8TDV0 | PathHunter beta-arrestin GPR151 cells | activation, % at 11.2 µM | 650,000 tested, 1% active | AID 1508602, 2020; in the data active = activation above about 4.9%
TEAD-YAP block: TEAD-YAP interaction inhibition, primary screen, TEAD-YAP interaction inhibitor project, luminescence, HEK-TIYL cells; TEAD-Gal4/YAP UAS-luciferase luminescence; inhibition, % at 9.12 µM; 640,000 tested, 1.4% active; in the data active = inhibition above about 32%
MITF primary: MITF inhibitors, primary screen, biochemical, AlphaScreen, human; AlphaScreen MITF homodimerization, bead proximity signal; inhibition, % at 2.6 µM; AID 1259374, 2018; 650,000 tested, 0.91% active; in the data active = inhibition above about 50%
GPR151 conf act: GPR151 activators, triplicate retest, confirmation, cell-based, PathHunter beta-arrestin, luminescence. shares compounds with GPR151 activ. GPR151 PathHunter beta-arrestin cells, 90 min; % of EA-reagent control over plate median. activation, % at 11.2 µM. 6,700 tested, under 10 active;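 active = mean percent activation across replicates above the confirmation screen cutoff of 4.91%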
GPR119 ag: GPR119 activators in beta-arrestin cells, counter-screen for GPR151 activator project, cell-based, PathHunter beta-arrestin, luminescence, triplicate | activation, % at 11.2 µM | 6,700 tested, 0.3% active | 90 min; 0 = compound-well median, 100 = enzyme-acceptor control | shares compounds with GPR151 activ;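 active = mean percent activation in the counterscreen above 29.09%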;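 note: counterscreen on off-target GPR119 to flag nonselective hits from the GPR151 activator screen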
Hits are given with their value; i = inactive; nt = not tested or not shown.

SMILES	FBW7 act	GPR151 activ	TEAD-YAP block	MITF primary	GPR151 conf act	GPR119 ag
O=C(Nn1c(-c2ccc(Br)cc2)nc2ccccc2c1=O)c1ccccc1F	i	i	i	i	nt	nt
O=C(O)C1CC=C(Cl)CC1C(=O)Nc1ccn[nH]1 (stereo unspecified)	i	10.0	i	i	i	i
O=C(Nc1ccc2c(c1)CN(C(=O)c1ccco1)CC2)c1ccc(F)c(F)c1	i	i	i	i	nt	nt
COC(=O)CSc1nc2ccccc2n1CC(=O)NC1CCCC1	i	i	i	i	nt	nt
COc1ccc(/C=C2\C(=O)N(c3cccc(C(=O)O)c3)N=C2C)cc1OC	i	i	i	i	nt	nt
CCOC(=O)c1c(C)c(C(=O)NCCc2ccc(OC)c(OC)c2)c(C)n1C	i	i	i	i	nt	nt
CCOC(=O)c1csc(CCNC(=O)c2ccc(-n3cc(NC(C)=O)cn3)cc2)n1	i	i	i	i	nt	nt
OC(COc1cccc2ccccc12)CN1CCNCC1 (stereo unspecified)	i	12	i	i	i	i
COc1ccc(CC(C)NN2CCCCC2)c(OC)c1 (stereo unspecified)	i	i	i	i	nt	nt
FC(F)(F)c1ccc(Cn2cnc3c(NC4CC4)nc(-c4ccc(N5CCOCC5)nc4)nc32)cc1	i	8.0	i	i	i	i
CC(C)N1CCN(Cc2ccc(OC3CCCC3)cc2)CC1CCO (stereo unspecified)	i	17	i	i	i	i
CSc1cccc(CN2CCN(Cc3ccccc3F)C(CCO)C2)c1 (stereo unspecified)	i	12.8	i	i	i	i
O=C(Nc1nnc(COc2ccccc2F)s1)c1ccco1	i	i	i	i	nt	nt
Cc1ccc(-c2ccc(CN3CCN(C)C(CCO)C3)cc2)o1 (stereo unspecified)	i	i	i	i	nt	nt
COc1ccc(C(=O)N/N=C/c2ccc(O)c(O)c2)cc1Br	i	i	i	i	nt	nt
Cc1nonc1OCCNCCNc1ccccc1[N+](=O)[O-]	i	5.6	i	i	i	i
CCCN1CCN(CCCNC(=O)C2=C(C)C(=O)OC23CCCCC3)CC1	i	i	i	i	nt	nt
COc1ccc(CN(C(=O)c2cccs2)C2CCS(=O)(=O)C2)cc1 (stereo unspecified)	i	i	i	i	nt	nt
CC(C(=O)O/N=C(\N)c1ccncc1)c1ccc([N+](=O)[O-])cc1 (stereo unspecified)	i	21	i	i	i	i
CC1(C)COCN1Cc1ccc([N+](=O)[O-])cc1	i	i	i	i	nt	nt
CC(C)N(C(=O)Cn1c(SCC(=O)N2CCCC2)nc2ccccc21)C(C)C	i	7.9	i	i	i	i
CCOC(=O)N1CCN(C(=O)CN2C(=O)CC(C)(C)S(=O)(=O)c3ccccc32)CC1	i	5.9	i	i	i	i
CC(=O)NC(=O)NC(c1ccccc1)c1cccc(Cl)c1 (stereo unspecified)	i	6.1	i	i	i	i
COc1ccccc1Cc1noc(Cc2ccc(Cl)cc2)n1	i	i	i	i	nt	nt
Cc1ccc(-c2csc3nnc(SCC(=O)N4CCOCC4)n23)cc1	i	5.0	i	i	i	i
SMILES	FBW7 act	GPR151 activ	TEAD-YAP block	MITF primary	GPR151 conf act	GPR119 ag
COc1ccccc1-c1nc2s/c(=C\c3cccc([N+](=O)[O-])c3)c(=O)n2n1	i	7.8	i	i	i	i
O=C(Nc1ccc(Cl)cc1)c1cnn2cc(Br)cnc12	i	7.3	i	i	i	i
C=CCOC(=O)C1=C(C)NC(C)=C(C(=O)OCC=C)C1c1cn(-c2ccccc2)nc1-c1ccc(Br)cc1	i	5.0	i	i	i	i
CNS(=O)(=O)c1cccc(C(=O)OCC(N)=O)c1	i	8.8	i	i	i	i
Cc1cc(C)c(S(=O)(=O)NCCc2ccc(S(N)(=O)=O)cc2)c(C)c1	i	7.1	i	i	i	i
NC(=O)C1CCN(C(=O)CSCc2c(Cl)cccc2Cl)CC1	i	6.1	i	i	i	i
CC1CCCC(NS(=O)(=O)c2cc3c(cc2Cl)NC(=O)CO3)C1C (stereo unspecified)	i	7.8	i	i	i	i
Cc1cccc(NC(=O)c2c(N)sc3c2CCCC3)c1	i	i	i	i	nt	nt
CNC(=O)/C(C#N)=C/c1c(Oc2ccc(F)cc2)nc2c(C)cccn2c1=O	i	i	i	i	nt	nt
Cc1cc(C(=O)Nc2ccc(Br)c(C)n2)ccc1[N+](=O)[O-]	i	5.0	i	i	i	i
COc1ccc2ccc(=O)oc2c1	i	5.0	i	i	i	i
CCOC(=O)C1=C(C)N=c2s/c(=C\c3ccccc3OC)c(=O)n2C1c1ccc(OC(C)=O)cc1 (stereo unspecified)	i	i	i	i	nt	nt
C1CN(c2nc3nonc3nc2N2CCSCC2)CCO1	i	8.9	i	i	i	i
CC(=O)c1cccc(NS(=O)(=O)c2cccc(C(F)(F)F)c2)c1	i	i	i	i	nt	nt
O=C(NC(=O)c1ccccc1)Nc1ccc(Br)cc1	i	6.1	i	i	i	i
N#Cc1ccsc1NC(=O)c1ccccc1Cl	i	i	i	i	nt	nt
COc1ccc(/C=C/C(=O)Nc2sc3c(c2C(=O)NCc2cccnc2)CCCC3)cc1	i	6.7	i	i	i	i
COc1ccc(NC(=O)COc2ccc(/C=N/n3c(C)nnc3C)cc2OC)cc1	i	i	i	i	nt	nt
CC(C)c1nc(CNCc2c(C(=O)N3CCCN(C)CC3)nc3sccn23)cs1	i	6.9	i	i	i	i
Clc1cccc(CN2CCN(CC3CC=CCC3)CC2)c1 (stereo unspecified)	i	i	i	i	nt	nt
Nc1c(C(=O)Nc2ccc(Br)cc2)nnn1Cc1cccc(Cl)c1	i	i	i	i	nt	nt
Cn1c(CN2CCOCC2)nnc1SCC(N)=O	i	i	i	i	nt	nt
Fc1ccc(CNc2ccc3ncc(-c4ccc5c(c4)OCO5)n3n2)cc1	i	8.4	i	i	i	i
Cc1csc2n1c(C(=O)c1ccccc1)c(C)[n+]2-c1ccc(Br)cc1	i	i	i	i	nt	nt
CC(=O)N1c2ccc(-c3nc(NC(=O)c4ccncc4)sc3C)cc2CC1C (stereo unspecified)	i	i	i	i	nt	nt
O=C(/C=C/Nc1ccccc1O)c1ccco1	i	i	i	i	nt	nt
O=c1c2cc(-c3ccccc3)sc2ncn1-n1cccc1	i	7.7	i	i	i	i
